# Reference: the supplement of paper PMC6555819
# Assays:
# Test in all cases: PBM binding z-score (relative to random genomic background probes); higher = stronger binding; sequences stand for … in GC…GCGATTGACAGCGTAGAATGAAGG
# [1] = test system: RARb homodimer (NR concentration 270 nM)
# Outline: (§1)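 Probes were double-stranded and carried 34-nt variable regions with direct-repeat seeds, single-nucleotide variants, half-site ablations and random human genomic background sequences, printed on custom Agilent 4×180K protein-binding microarrays. Arrays were incubated 1 h with ligand-free nuclear receptor dimers in PBS pH 7.4, 2% milk, 0.02% Triton X-100, 1 mM DTT, 0.2 mg/mL BSA and 0.4 mg/ml salmon testes DNA. Antibodies against each partner (one per run) detected binding, and scanned fluorescence was regression-normalized. Binding z-scores use the random background probes as reference.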
# [2] = test system: RARg:RXRa (NR concentration 270 nM, RXRa partner concentration 90 nM)
# Outline: as §1
# [3] = test system: RARg homodimer (NR concentration 270 nM)
# Outline: as §1
# [4] = test system: RXRa DBDmut IVT, anti-RXR (DBD mutation: RXRa K156A/R161A, NR concentration 90 nM)
# Outline: as §1
# [5] = test system: RXRa homodimer (NR concentration 180 nM)
# Outline: as §1
# [6] = test system: THRa:RXRa (NR concentration 90 nM, RXRa partner concentration 90 nM)
# Outline: as §1
# [7] = test system: THRa homodimer (NR concentration 90 nM)
# Outline: as §1
# [8] = test system: VDR homodimer (NR concentration 270 nM)
# Outline: as §1
Sequence,PBM binding z-score [1],PBM binding z-score [2],PBM binding z-score [3],PBM binding z-score [4],PBM binding z-score [5],PBM binding z-score [6],PBM binding z-score [7],PBM binding z-score [8]
CATACAGGGTCAGCTCGGCCAGAGTAGGGACGGC,3.1,4.38,4.49,1.2,3.95,3.01,0.883,0.595
AGAATTAGGTTAAGATCAGGGAAACAGAATACAT,0.701,1.04,1.09,-0.0806,0.853,1.35,0.656,0.432
GATACAGGGTCAAGGCCAGAGTGCGCGTATTGAT,3.82,5.48,5.27,2.42,5.94,3.42,1.27,2.96
CTACCAAGGTGAACAAGGTAGTTGATTACTATTC,0.762,0.87,0.957,0.172,0.815,1.75,0.665,-0.336
AGAATGAGGTTATACGTAGATCAGGGAGGAAAGT,0.93,1.79,1.27,1.87,2.27,2.24,0.817,1.09
ATATGGAGGTTACATCCGGGTCATTCAGGCTATG,3.23,4.87,2.66,1.17,4.23,4.11,2.74,3.3
GCTAGCAGGCCATTTGCGTCACTCAATGACGGGC,-0.848,-0.404,-0.336,-0.115,-0.347,-0.649,-0.795,-0.529
TCATATTGGTAATACAGGTGAAAGTCGGCATCTA,0.667,0.388,0.332,1.69,0.917,0.669,0.437,0.279
ATCGAAAGGTCGTAAGGTGAGTATACAGAAAGGC,3.06,4.61,3.87,1.72,5.29,3.35,1.64,1.24
TCTATTATTTGAAGGGCAACCGACGAGTCCGTTT,1.34,0.739,0.634,2.12,0.997,0.552,0.572,2.12
GTACCAAGGTGAATAGGTCGCTGATGAGTAGGCG,1.69,2.65,1.53,-0.316,1.66,1.59,0.0254,-0.0986
CCTTACGGGTCACTGACAGGTGATAGCATTTGGA,3.85,5.63,4.84,2.09,6.14,3.23,0.557,1.31
GCTATTAGATGAAAGGGCAACCGAATGATTCTCG,1.76,0.991,1.24,0.654,1.17,0.435,-0.425,-0.071
CAACCTAGGTCAGGGCCAGTATAGGAGGAACGTT,2.7,3.49,4.18,0.0707,2.07,2.12,0.435,-0.128
TAGCCTAGGTGATTCAGGGGCCAGTATAGAAAGC,0.919,0.914,0.0636,-0.561,-0.089,0.651,-0.0483,-0.15
CAAACTAGGTCAAGAGGTCAAAGTGCGCTTCCCG,5.69,8.27,7.86,3.2,8.67,4.46,2.56,4.83
TCTAGTTGTTCAAAGGTCACACACTCGAAATGCG,5.28,6.3,6.07,2.05,7.19,4.11,2.21,2.78
TCGAGAAGGTTAGTCGGGGCATTCAGCCAACATA,0.99,0.634,0.546,0.877,0.644,1.79,0.0413,1.2
AGTCAAAGTTCGCTAGGTAACGTAAGATTCAGCT,0.79,1.41,1.49,1.92,0.868,0.668,-0.0669,0.872

Sequence,PBM binding z-score [1],PBM binding z-score [2],PBM binding z-score [3],PBM binding z-score [4],PBM binding z-score [5],PBM binding z-score [6],PBM binding z-score [7],PBM binding z-score [8]
GCGCCTGGGGCAAAGCAGGTTACCATAAGGTTGG,0.951,0.319,0.493,-0.424,0.237,2.96,-0.193,-0.387
CCTTACGGGTGACGAGGTTATAGCACGACGAGCG,1.05,1.29,0.849,-0.461,1.95,1.33,0.317,0.36
AGAACGATGGCAATGAGTTGATAGCACGGGTGGC,-1.04,-0.249,0.108,-0.297,0.0313,-0.986,-0.999,-0.0604
TCATAGAGGTAAATGCTAGGTGAAAGTCCGATCT,0.335,0.753,0.235,0.932,0.849,1.94,0.361,-0.248
TCTAGTTGGTCAAAGGTCCCACACTCGAAATGCG,1.47,1.55,1.05,1.26,1.75,0.71,0.58,0.39
GCTGCTAGGTCACGTTGGTCAGCTAACGGGTACG,3.68,4.37,5.6,1.5,3.09,3.38,1.79,0.836
TCTATTAGTTGAAGGGTAACCGACGAGTCCGTTT,0.751,0.464,0.398,1.95,0.736,0.32,0.529,1.44
GATACAGGGTCAAGTCCAGAGTACGCGTATTGAT,3.68,5.8,5.41,3.08,6.06,3.68,1.22,3.51
ATCTCTAGGTCAAGTTCAGTGAAAGATCGATAGA,3.89,4.93,5.92,2.98,3.73,3.44,2.16,3.44
CTCGAAAGGTCGGTTGAGGTGAGTATGCGGATAA,2.57,2.73,2.73,0.85,2.4,5.15,1.43,0.532
CCGAATGGGGCAGAAAGGTTACCATACCATCCGG,2.38,1.8,1.36,-0.766,1.91,1.07,-0.641,-0.0198
GGAACGAGGGAAAGTTGATAGCAGAGTTTGATGG,-0.315,-0.266,0.0692,0.0118,-0.106,-0.351,-0.268,-0.209
ATATGTAGGTTAGCTGGGGTCGTTCAGACTAGGC,1.8,1.66,1.15,1.08,2.37,4.63,1.18,2.29
GATACAGGGTCAGCTAGAGGCCAGATTATGGAAA,3.59,6.4,4.49,1.25,4.05,3.2,0.619,0.715
GGAACGAGGGCATTCGAGTTGTTAGCATGGCGAT,0.647,0.902,1.17,2.89,0.659,2.06,-0.524,2.43
GGAACGAGTGCAAAGTTGATAGCATCTGTCGACG,-0.159,0.335,0.145,3.22,0.874,-0.385,-0.711,1.88
ATACCAAGGTGATCGTGAGGACGTTGATACTAAC,0.51,0.635,0.393,-0.27,0.264,2.96,1.97,0.714
CTTCAAAGTTCAAGGTAACGTAACAGAAAGCAGC,3.62,5.19,6.14,4.34,4.62,2.96,1.34,3.44
CAAACTGGGTCACCGGAAGGTCAAAGTCCGCATG,5.45,8.27,7.08,0.907,6.37,4.2,1.61,2.92

Sequence,PBM binding z-score [1],PBM binding z-score [2],PBM binding z-score [3],PBM binding z-score [4],PBM binding z-score [5],PBM binding z-score [6],PBM binding z-score [7],PBM binding z-score [8]
AATACAGGGTCATCGTAGGCCCGAGTACGCACAG,3.43,5.52,5.24,3.34,6.9,3.72,1.41,3.29
TCTTGTAGATCAATAGAGGTTAGGAAAGTGCGCT,0.826,0.947,0.486,0.658,1.29,2,-0.0407,0.48
ATATGTAGGTTAGATGGGGTCATTCAGACTAGGC,3.8,4.06,2.93,2.39,5.63,5.15,3.28,5.95
CCGACTGGGGCAAAGTTTACCATACTCAGTACGA,0.876,1.01,1.06,1.29,0.757,0.304,-0.108,0.435
TCATGTAGATCAAGCAGGTTAAGAAAGCCTGAGT,0.058,0.118,0.0856,0.962,0.48,0.397,-0.412,0.0758
TCTTGTAGATCAAAGGTTAAGAATGCCGAAGCCT,1.48,1.72,0.719,0.824,3.46,1.35,-0.308,-0.101
AGAACCAGGGCACGCTGAGTTGATAGCAGAGTAG,0.548,0.797,1.19,-0.0403,0.657,0.883,-0.00671,0.466
ATCTCTAGGCAAGACTCAGTTCAGTGAAGAACGC,0.298,-0.279,0.0763,0.109,-0.365,0.205,0.122,1.01
CATACAGGGTCAGCCAGGCCAGAGTAGGGACGGC,3.14,4.58,4.31,1.4,4.58,3.36,1.19,1.78
GCTGCTAGGTCAGGTTGGTGAGCTAACGGGTACG,2.33,2.37,3.34,0.361,1.05,1.76,0.218,0.0347
ACTAGCAGGCCAAGGGTCACTGAAGATTAGTCCG,3.8,4.5,3.97,0.371,4.49,2.68,-0.0402,0.94
GCGACTGGGGCATCACCAGGTTACCATAACTTAA,0.954,0.961,0.521,-0.237,0.427,1.92,0.551,-0.267
TAGCCTATGTCATTCAGGGGCCAGTATAGAAAGC,0.708,1.65,0.547,-0.121,0.203,0.454,-0.611,-0.479
CCGAGTACGTTATGGGGCATTCAGGCAACGGTGA,0.358,-0.121,-0.0152,3,-0.121,0.188,-0.521,1.4
TAGCCTAGGTCACGCGGGCCAGTATAGTGTCGGC,3.49,5.13,5.55,0.633,4.2,3.74,1.61,0.563
CGAACTGGGTCAAGGACAGTGAATCTCCGCACGC,2.55,3.53,3.36,0.955,2.54,2.76,1.56,0.325
GCTAGCAGGCCATTTGGGTCACTCCATGACGGGC,1.6,0.733,1.19,0.0531,0.716,1.61,0.324,0.419
CGAACTAGGCCATCCAGGACAGTGAATACATTGA,0.41,0.517,0.851,0.537,0.302,1.57,0.93,0.275
TCAGACAGGCGAAGGTAACTCAGGTACGCAGTCG,-0.405,-0.089,-0.377,0.863,0.579,0.951,-0.297,-0.35
